According to article PMC5540273 (PLoS ONE, 2017):
Like-named read-outs stand apart in the source and are kept apart here.

Columns and labels:
ZAK = details: concentration: 1 μM, replicates: in singlicate; n = 1
ZAP70 = details: concentration: 1 μM, replicates: in singlicate; n = 1
p38-alpha = test system: T1, p38-alpha; details: n = 1
T1 construct: gene MAPK14

p38-beta = test system: T2, p38-beta; details: concentration: 1 μM, replicates: in singlicate; n = 1
T2 construct: gene MAPK11

p38-delta = details: concentration: 1 μM, replicates: in singlicate; n = 1
p38-gamma = test system: T3, p38-gamma; details: concentration: 1 μM, replicates: in singlicate; n = 1
T3 construct: gene MAPK12

[1] = concentration: 1 μM, replicates: in singlicate
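Note: KINOMEscan kinase panel screen.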

| Structure (SMILES) | %Inh (ZAK) [%] | %Inh (ZAP70) [%] | %Inh (p38-alpha; [1]) [%] | %Inh (p38-beta) [%] | %Inh (p38-delta) [%] | %Inh (p38-gamma) [%] | %Inh (p38-alpha; 1 µM) [%] |
| --- | --- | --- | --- | --- | --- | --- | --- |
| O=C(Nc1cccc(Oc2ccc3nc(NC(=O)C4CC4)cn3n2)c1)c1ccccc1C(F)(F)F | 25 | 0 | 9 | 15 | 17 | 42 |  |
| COc1ccc(Nc2nccc(NCCNC(=O)c3cc4ccccc4s3)n2)cc1 [GSK1379896] | 0 | 0 | 13 | 0 | 11 | 5 |  |
| CCS(=O)(=O)c1ccc(OC)c(Nc2nccc(-c3c(-c4cccc(NC(=O)c5c(F)cccc5F)c4)nn4ncccc34)n2)c1 [GSK326180] | 28 | 46 | 99.9 | 99.6 | 47 | 0 |  |
| C[C@@H](Oc1cc(-n2cnc3cc(-c4ccnc(NCCS(C)(=O)=O)c4)ccc32)sc1C(N)=O)c1ccccc1Cl [GSK907232] | 27 | 0 | 0 | 14 | 29 | 0 |  |
| CCc1ccc(-c2ccc3c(c2)-c2c(cnn2C)S(=O)(=O)N3C)cc1 | 3 | 0 | 9 | 4 | 23 | 14 |  |
| CN1CCN(Cc2cccc(-c3ccc4c(Nc5ccc(Oc6ccccc6)cc5)ccnc4c3)c2)CC1 [GW578342] | 79 | 14 | 23 | 0 | 37 | 2 |  |
| Cl.c1ccc(-c2ccc3c(Nc4ccc5[nH]ccc5c4)ccnc3c2)nc1 [GW440138] | 0 | 49 | 20 | 0 | 41 | 0 |  |
| CC(=O)N1CCN(c2ccc(Nc3nccc(-c4sc(C(C)C)nc4-c4cccc(NS(=O)(=O)c5cccc(Cl)c5)c4)n3)cn2)CC1 [GSK1660437] | 96.7 | 0 | 32 | 0 | 0 | 11 |  |
| Cn1cc(-c2ccc3c(c2)CCN3C(=O)Cc2cccc(Cl)c2)c2c(N)ncnc21 [GSK2606590] | 0 | 0 | 0 | 0 | 57 | 29 |  |
| Cc1ccc(F)c(C(=O)Nc2cccc(-c3nn4ccccc4c3-c3ccnc(Nc4cccc(F)c4)n3)c2)c1F [GSK361061] | 89 | 0 | 29 | 76 | 0 | 12 |  |
| Nc1ncnc2c1nc(-c1ccccc1)n2-c1ccccc1 [SKF-97293] | 16 | 12 | 12 | 4 | 0 | 26 |  |
| CCCCc1nn2ncccc2c1-c1ccnc(Nc2ccc(N3CCN(C)CC3)cc2)n1 [GW684941] | 51 | 0 | 94.2 | 43 | 21 | 0 |  |
| C[C@@H]1CC[C@@H](C(=O)Nc2ccccc2)CN1c1cc(-c2ccc3c(N)n[nH]c3c2)nc(N)n1 [GSK2286062] | 0 | 0 | 28 | 0 | 13 | 46 |  |
| O=C(Nc1cccc(-c2nn3ncccc3c2-c2ccnc(Nc3ccccc3)n2)c1)c1c(F)cccc1F [GSK198271] | 96.6 | 0 | 99.3 | 99.2 | 77 | 0 |  |
| Cc1ccc(C)c(NC(=O)NC2CCN(c3ccnc(Nc4ccc(F)cc4)n3)C2)c1 (stereo not drawn) [GSK1379720] | 15 | 0 | 11 | 0 | 45 | 16 |  |
| c1ccc(Oc2ccc(Nc3ccnc4cc(-c5ccc(CNCCN6CCOCC6)o5)ccc34)cc2)nc1 [GW567145] | 77 | 0 | 20 | 0 | 0 | 0 |  |
| COc1cccc(C2=C(Nc3ccc(Cl)c(C(=O)O)c3)C(=O)NC2=O)c1 [SB-390769] | 0 | 5 | 12 | 0 | 45 | 100 |  |
| COc1cccc(-c2ccc3c(NC(=O)C4CC4)n[nH]c3n2)c1 [SB-710903] | 0 | 48 | 23 | 0 | 40 | 0 |  |
| O=C(Nc1ccccc1F)NC1CCN(c2ccnc(Nc3ccc(F)cc3)n2)CC1 [GSK1379800] | 30 | 47 | 32 | 0 | 45 | 0 |  |

| Structure (SMILES) | %Inh (ZAK) [%] | %Inh (ZAP70) [%] | %Inh (p38-alpha; [1]) [%] | %Inh (p38-beta) [%] | %Inh (p38-delta) [%] | %Inh (p38-gamma) [%] | %Inh (p38-alpha; 1 µM) [%] |
| --- | --- | --- | --- | --- | --- | --- | --- |
| Cn1cc(-c2[nH]c3cc(NC(=O)[C@H](N)C4CCCCC4)cc4c3c2C=NNC4=O)cn1 | 0 | 17 | 0 | 0 | 0 | 7 |  |
| CN(c1ccc(NC(=O)Nc2cc(C(F)(F)F)ccc2F)cc1)c1ccnc(Nc2ccc(S(N)(=O)=O)cc2)n1 [GW809893] | 94.8 | 27 | 9 | 88 | 91.7 | 85 |  |
| COc1cccc(NC(=O)NC2CCN(c3ccnc(Nc4cc(OC)c(OC)c(OC)c4)n3)C2)c1 (stereo not drawn) [GSK1379763] | 0 | 0 | 24 | 0 | 8 | 4 |  |
| Nc1ncc(-c2cccnc2)c2scc(-c3ccc4c(c3)CCN4C(=O)Cc3ccccc3)c12 [GSK683281] | 9 | 0 | 4 | 0 | 71 | 0 |  |
| Fc1ccc(-c2ncn(C3CCNCC3)c2-c2ccnc(Oc3ccc(-c4ccccc4)cc3)n2)cc1 [SB-245391] | 17 | 24 |  | 60 | 0 | 26 | 96 |
| Cc1cccc(NC(=O)Nc2ccc(Oc3ncnc4ccn(C)c34)cc2)c1 | 0 | 0 | 0 | 0 | 0 | 0 |  |
| CC(=O)Nc1nc2cnc(Nc3cc(NC(=O)c4cccc(C5(C#N)CC5)c4Cl)ccc3C)nc2s1 | 17 | 0 | 86 | 19 | 17 | 0 |  |
| CCn1c(-c2nonc2N)nc2c(C#CC(C)(C)O)ncc(OCCCCN)c21.O=C(O)C(F)(F)F.O=C(O)C(F)(F)F [GSK507274] | 36 | 0 | 0 | 0 | 27 | 0 |  |
| Cl.Cl.NCC(NC(=O)c1cc(-c2ccccc2)c(-c2ccnc3[nH]ccc23)s1)c1ccccc1 (stereo not drawn) [GSK1321561] | 46 | 0 | 0 | 0 | 47 | 0 |  |
| COc1cc(Nc2nccc(N3CCC(NC(=O)c4cc5ccccc5s4)C3)n2)cc(OC)c1OC (stereo not drawn) [GSK1379760] | 0 | 0 | 3 | 2 | 15 | 26 |  |
| COc1ccc(Nc2nccc(N3CCC(NC(=O)Nc4cccc(OC)c4)C3)n2)cc1 (stereo not drawn) [GSK1379742] | 2 | 3 | 1 | 0 | 29 | 0 |  |
| Cl.c1ccc(-c2ccc3c(Nc4ccc5[nH]ncc5c4)ccnc3c2)nc1 [GW440137] | 71 | 24 | 8 | 0 | 38 | 14 |  |
| O=C(Nc1n[nH]c2nc(-c3ccc(O)cc3)ccc12)C1CC1 [SB-710363] | 23 | 0 | 0 | 11 | 0 | 20 |  |
| COC(=O)Nc1nc2cc(Oc3ccc(NC(=O)Nc4cc(C(F)(F)F)ccc4F)cn3)ccc2[nH]1.Cl.Cl [GW681170] | 92 | 0 | 70 | 34 | 75 | 42 |  |
| CN1CCN(CCCNc2nccc(-c3c(-c4ccc(F)cc4)nn4cc(C(F)(F)F)ccc34)n2)CC1 [GW621581] | 17 | 0 | 99.8 | 39 | 12 | 18 |  |
| FC(F)(F)c1ccc(/C=C/c2cncnc2Nc2ccc3[nH]c(Cc4ccccc4)nc3c2)cc1 [GW709199] | 0 | 9 | 0 | 3 | 0 | 35 |  |
| COc1cccc(C(=O)Nc2cccc(Oc3ccc4nc(NC(=O)C5CC5)cn4n3)c2)c1 | 62 | 0 | 15 | 16 | 32 | 39 |  |
| Nc1n[nH]c2cnc(-c3ccccc3)cc12 [SB-642124] | 16 | 0 | 0 | 0 | 28 | 0 |  |
